Screens deposited in PubChem BioAssay by The Scripps Research Institute Molecular Screening Center.
ULK1 inh: blocks human autophagy kinase ULK1 | AlphaScreen Atg13 phosphorylation by ULK1, luminescence | inhibition, % at 5.96 µM | hit rate 1.9% among 30,000 | AID 1259251; in the data active = inhibition above about 43%;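 note: 0% = median of compound wells and 100% = no enzyme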
Target sequence (O75385 whole entry, looked up): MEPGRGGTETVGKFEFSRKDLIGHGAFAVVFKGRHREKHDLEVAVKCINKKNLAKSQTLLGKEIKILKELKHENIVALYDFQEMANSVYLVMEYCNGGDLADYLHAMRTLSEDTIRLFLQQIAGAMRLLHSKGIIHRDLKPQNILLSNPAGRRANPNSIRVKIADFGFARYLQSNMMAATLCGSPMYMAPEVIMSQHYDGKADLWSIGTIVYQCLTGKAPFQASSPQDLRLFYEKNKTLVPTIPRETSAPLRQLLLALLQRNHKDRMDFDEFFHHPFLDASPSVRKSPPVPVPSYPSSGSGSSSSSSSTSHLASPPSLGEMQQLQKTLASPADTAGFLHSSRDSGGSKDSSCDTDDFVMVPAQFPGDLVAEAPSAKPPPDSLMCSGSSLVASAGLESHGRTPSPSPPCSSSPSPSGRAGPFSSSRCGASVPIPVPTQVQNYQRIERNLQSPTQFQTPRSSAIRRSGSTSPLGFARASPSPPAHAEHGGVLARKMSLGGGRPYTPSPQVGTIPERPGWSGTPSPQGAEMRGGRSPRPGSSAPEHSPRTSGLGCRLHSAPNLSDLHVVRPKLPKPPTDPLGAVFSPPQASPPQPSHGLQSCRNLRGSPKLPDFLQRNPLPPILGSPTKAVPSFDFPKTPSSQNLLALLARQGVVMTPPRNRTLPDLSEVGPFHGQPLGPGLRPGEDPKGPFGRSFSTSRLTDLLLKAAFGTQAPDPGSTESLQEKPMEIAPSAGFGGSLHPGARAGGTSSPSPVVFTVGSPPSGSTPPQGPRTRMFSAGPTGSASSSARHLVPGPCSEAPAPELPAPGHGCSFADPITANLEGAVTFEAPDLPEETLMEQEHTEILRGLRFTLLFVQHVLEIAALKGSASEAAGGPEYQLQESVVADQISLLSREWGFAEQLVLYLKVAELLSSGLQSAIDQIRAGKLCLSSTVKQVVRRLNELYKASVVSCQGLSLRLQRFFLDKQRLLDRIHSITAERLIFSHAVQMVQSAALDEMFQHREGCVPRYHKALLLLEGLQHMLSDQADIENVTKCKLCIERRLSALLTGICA
ASK1 primary: human ASK1 kinase inhibition, primary screen; Q99683; hit rate 0.99% among 22,000; inhibition, % at 7.44 µM; AlphaScreen MKK6 phosphorylation by ASK1, luminescence; AID 1159602; in the data active = inhibition above about 35%;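 note: 0% = median of compound wells and 100% = no enzyme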
Active calls of the source: *; ! = not active in a repeat. In the library only some 2.5% were active in any assay of this set; here they are far more common.

Screening CCC(=N)c1ccc(OC)c2cccc(NC)c12 returned ULK1 inh 64*.
Screening Cc1nn(C)c(C)c1-c1cncc(C(=O)NC2CC2)c1 returned ULK1 inh 3 and ASK1 primary 5.
For Cc1cc2c(NC3CCCN(C(=O)C(O)c4ccc(Cl)cc4)C3)cccc2nn1 (stereo unspecified) the results were ULK1 inh 52* and ASK1 primary -18.
For Cc1ncn(-c2ccc(Nc3ncc(Cl)c(-c4cnn(C)c4)n3)cc2)n1 the results were ULK1 inh 66* and ASK1 primary -78.
`O=C(NCc1cccnc1)c1ccc2nc(-c3ccccc3)sc2c1` gave ULK1 inh -22 and ASK1 primary 1.
For CC(C)n1c(-c2ccc(N3CCN(C)CC3)cc2)nc2c(NCCc3ccc(O)cc3)ncnc21 the results were ULK1 inh -5 and ASK1 primary 7.
For CC(=O)c1cccc(-c2ncc(C(=O)NCCCN3CCCC3=O)s2)c1 the results were ULK1 inh 3 and ASK1 primary -10.
For Cn1cc(-c2ccc3cnc(Nc4ccccc4)cc3c2)cn1 the results were ULK1 inh 66* and ASK1 primary -30.
For CN1CCN(C(=O)c2ccc(-c3nc(NCc4cccnc4)c4ncn(Cc5ccc(C(F)(F)F)cc5)c4n3)cc2)CC1 the results were ULK1 inh 15 and ASK1 primary 3.
Screening C/C=C/C(=O)Nc1ccc(-c2ccc(NC(=O)/C=C/C)c(OC)c2)cc1OC returned ULK1 inh -13.
COc1ccc(-c2ncc(C)c(Nc3cc(OC)c(OC)c(OC)c3)n2)cc1 was read as ULK1 inh 67* and ASK1 primary 22.
CC(=O)Nc1ccccc1 was read as ULK1 inh 58*.
CC(=O)Nc1ccc(Nc2nc(Nc3cccc(N(C)C)c3)nc3c2ncn3Cc2ccc(C(F)(F)F)cc2)cc1 was read as ULK1 inh 37 and ASK1 primary -11.
For COc1ccc(-c2nc(C)cc(NCc3nc4ccccc4[nH]3)n2)cc1 the results were ULK1 inh -7 and ASK1 primary 0.
Nn1cnnc1N/N=C/c1cccc2ccccc12 was read as ULK1 inh 60*.
Screening CCOc1nc2cccc(C(=O)OC(C)OC(=O)OC3CCCCC3)c2n1Cc1ccc(-c2ccccc2-c2nn[nH]n2)cc1 (stereo unspecified) returned ULK1 inh 53*.
Cn1cc(-c2ccc3cnc(Nc4ccc(N5CCOCC5)nc4)nc3c2Cl)cn1 was read as ULK1 inh 78* and ASK1 primary 22.
For Cc1ccc(-c2ncn(-c3ccc(Nc4nccc(-c5ccc(NS(C)(=O)=O)cc5)n4)cc3)n2)cn1 the results were ULK1 inh 12 and ASK1 primary 3.
For O=C(Nc1ccccc1)c1csc(Nc2ccccc2)n1 the results were ULK1 inh -7 and ASK1 primary 4.
Screening Cc1noc(C)c1-c1cncc(C(=O)NC2CCN(Cc3ccccc3)CC2)c1 returned ULK1 inh -2 and ASK1 primary -10.
Screening C#CCN(C)C(=O)c1ccc(N)cc1Cl returned ULK1 inh -3.
For CC(=O)Nc1ccc(NC(=O)Cc2cn(-c3ccc(Nc4nccc5ccccc45)nn3)c3ccccc23)cc1 the results were ULK1 inh 4 and ASK1 primary 15.
For CCCNc1nc(N2CCN(c3ccccn3)CC2)nc2c1ncn2-c1ccsc1 the results were ULK1 inh 5 and ASK1 primary 16.
CNS(=O)(=O)c1ccccc1Nc1cc(Nc2cc(-c3cncnc3)nc(C)n2)ncc1C(F)(F)F was read as ULK1 inh 73* and ASK1 primary 14.
Screening CCNc1cc(C)nc(N2CCN(C(=O)c3cccc(OC)c3)CC2)n1 returned ULK1 inh 8.
`CC1C(=O)Nc2cc(S(C)(=O)=O)ccc2N1C(=O)c1ccc(Cl)cc1` (stereo unspecified) gave ULK1 inh 5.
`O=C1CCCN1CCn1cnc2c(NCCN3CCOCC3)nc(N3CCOCC3)nc21` gave ULK1 inh 1 and ASK1 primary -7.
Screening CCN(CC)C(=O)C1CCCN(c2ncc(C(=O)Nc3ccc(Oc4ccccc4)cc3)s2)C1 (stereo unspecified) returned ULK1 inh -5 and ASK1 primary 4.
For COc1cc(NC(=O)c2cc(Nc3cccc(N(C)C)c3)nc3ccccc23)cc(OC)c1OC the results were ULK1 inh 4 and ASK1 primary 13.
Screening COc1ccc(C(=O)N2CC(C)CC(C)C2)c(OC)c1 (stereo unspecified) returned ULK1 inh -6.
Screening O=C(Cc1cn(-c2ccc(NCCN3CCOCC3)nn2)c2ccccc12)NCCCN1CCCC1=O returned ULK1 inh -6 and ASK1 primary -18.
CNC(=O)c1ccccc1Nc1cc(Nc2cccnc2)ncc1C(F)(F)F was read as ULK1 inh 61* and ASK1 primary -1.
`CS(=O)(=O)NC1CCC(Nc2cc(Nc3ccccc3C(N)=O)c(C(F)(F)F)cn2)CC1` (stereo unspecified) gave ULK1 inh 22 and ASK1 primary -52.
CCCNC(=O)c1ccc2nc(Nc3ccncn3)sc2c1 was read as ULK1 inh 22 and ASK1 primary -9.
`COc1ccc(CCNc2cc(-c3ccc(C(=O)N4CCN(C)CC4)cc3)nc(N)n2)cc1` gave ULK1 inh 8 and ASK1 primary -4.
For Cc1cnc(Nc2nccc3ccccc23)nc1Nc1ccc(N2CCOCC2)cc1 the results were ULK1 inh 46* and ASK1 primary 13.
Screening N#Cc1cc(-c2ccnc(Nc3cccc(CN4CCCCC4)c3)n2)cc(N2CCOCC2)c1 returned ULK1 inh 79* and ASK1 primary 32.
CNC(=O)c1ccccc1Nc1cc(NC(=O)Cc2ccc3c(c2)OCO3)ncc1C(F)(F)F was read as ULK1 inh 55* and ASK1 primary 12.
C/C(CC(=O)Nc1cccc2c1CCCC2)=N\NC(=O)COc1ccc(C)cc1 was read as ULK1 inh -27.
`Cc1noc(C)c1-c1nc(NCCO)c2[nH]cnc2n1` gave ULK1 inh -9 and ASK1 primary -7.
COc1cc(N2CCOCC2)ccc1Nc1cc(Nc2cccnc2)c(C(F)(F)F)cn1 was read as ULK1 inh 19 and ASK1 primary 30.
Screening CN(C)CCNC(=O)c1ccccc1Nc1ccnc(Nc2ccc(N3CCOCC3)cc2)c1 returned ULK1 inh 1 and ASK1 primary -12.
`CC(=O)Nc1ccc(Nc2cc(Nc3ccc(-n4ccnc4)cc3)nc(N)n2)cc1` gave ULK1 inh 23 and ASK1 primary 27.
For CC(C)N(CCNc1nc(-c2ccc(N3CCN(C)CC3)cc2)nc2c1ncn2C(C)C)C(C)C the results were ULK1 inh 9 and ASK1 primary 11.
For Cn1c(Nc2nc(NCc3cccnc3)c3ncn(-c4ccsc4)c3n2)nc2ccccc21 the results were ULK1 inh 18 and ASK1 primary -13.
`O=C(OC[C@H]1O[C@H](OC(=O)c2cc(O)c(O)c(OC(=O)c3cc(O)c(O)c(O)c3)c2)[C@H](OC(=O)c2cc(O)c(O)c(OC(=O)c3cc(O)c(O)c(O)c3)c2)[C@@H](OC(=O)c2cc(O)c(O)c(OC(=O)c3cc(O)c(O)c(O)c3)c2)[C@@H]1OC(=O)c1cc(O)c(O)c(OC(=O)c2cc(O)c(O)c(O)c2)c1)c1cc(O)c(O)c(OC(=O)c2cc(O)c(O)c(O)c2)c1` gave ULK1 inh 86*.
CC(=O)Nc1ccc(Nc2nc(NCc3cccnc3)nc3c2ncn3-c2ccccc2)cc1 was read as ULK1 inh 7 and ASK1 primary -14.
CC(=O)Nc1ccc(Nc2cc(Nc3ccncn3)ncn2)cc1 was read as ULK1 inh 62* and ASK1 primary 11.
CC(C)n1cnc2c(Nc3ccc4c(c3)OCO4)nc(N3CCN(Cc4ccc5c(c4)OCO5)CC3)nc21 was read as ULK1 inh 24 and ASK1 primary 16.
For CCN(CC)Cc1cc(NC(C)=O)ccc1OC(=O)c1ccc(Br)cc1 the results were ULK1 inh 16.
For CNC(=O)c1ccccc1Nc1cc(NC(=O)Cc2ccccc2OC)ncc1C(F)(F)F the results were ULK1 inh 51* and ASK1 primary 14.
Screening NC(=O)c1ccc2[nH]nc(-c3cccc(OCCN4CCCCC4)c3)c2c1 returned ULK1 inh 61* and ASK1 primary 6.
`CN(C)S(=O)(=O)Nc1ccc(-c2ccnc(Nc3ccc(S(N)(=O)=O)cc3)n2)cc1` gave ULK1 inh 48* and ASK1 primary 3.
